# Results: PubChem BioAssay (NCATS)
# Records with an inconclusive call do not appear. Entries that show only a call come without a potency. Active and inactive are the calls of the source. Calls come from the whole dose curve; as a rule, active = well fitted inhibition curve with a large enough effect; inconclusive = small, poorly fitted or top-dose-only effect; inactive = flat fitted curve, though single readings scatter.
# Molecular target: Aldehyde dehydrogenase, mitochondrial (Homo sapiens) (UniProt P05091)
# Experiment: qHTS for Inhibitors of the Aldehyde Dehydrogenase Family (ALDH2) Primary screen (AID 2061308); note: nearly all actives have a fitted effect of over 55% in size
# Settings: ALDH2 enzyme inhibition qHTS, 1536-well; series mostly up to 56 µM
Structure (SMILES),Potency,"activity change, negative = inhibition"
CC(=O)OCC1=CCC2C(C)(C)CCCC2(C)C12CCC(C)(CC(=O)O)O2 (stereo not given),inactive,–
O=c1cc(N2CCN(c3cccc(C(F)(F)F)c3)CC2)[nH]c(=O)n1C1CCCCC1,inactive,–
CC(C)C1=CC2=CCC3[C@](C)(CCC[C@@]3(C)C(=O)O)C2CC1=O (stereo not given in full),inactive,–
C/C=C(\C)C(=O)OC[C@H]1O[C@H](O[C@H]2O[C@H](CO)[C@@H](OC(=O)/C(C)=C/C)[C@H](O)[C@H]2O[C@@H]2O[C@H](CO)[C@@H](O)[C@H](O)[C@H]2O)[C@H](O[C@@H]2O[C@H](CO)[C@@H](O)[C@H](O)[C@H]2O)[C@@H](O)[C@@H]1O,inactive,–
CC(=O)OC(C)(C)/C=C/C(=O)[C@](C)(O)[C@H]1C(O)C[C@@]2(C)[C@@H]3CC=C4[C@@H](C=C(O[C@@H]5O[C@H](CO)[C@@H](O)[C@H](O)[C@H]5O)C(=O)C4(C)C)[C@]3(C)C(=O)C[C@]12C (stereo not given in full),inactive,–
CC1(C(=O)O)CCCC2(C)C3CC4C5CC3(CCC12)CC45C (stereo not given),inactive,–
CC1(C)CC[C@]2(C(=O)O[C@@H]3O[C@H](CO)[C@@H](O)[C@H](O)[C@H]3O)CC[C@]3(C)C(=CCC4[C@@]5(C)CC[C@H](O[C@@H]6O[C@H](C(=O)O)[C@@H](O)[C@H](O)[C@H]6OC6OC(CO)C(O)C(O)C6O)C(C)(C)C5CC[C@]43C)[C@@H]2C1 (stereo not given in full),inactive,–
CC1(C)OC(=O)C(OCC2CC2)=C1c1ccc(S(C)(=O)=O)cc1,inactive,–
CC(=O)O[C@H]1[C@H](O[C@H]2[C@@H]3C=CO[C@@H](O[C@@H]4O[C@H](CO)[C@@H](O)[C@H](O)[C@H]4O)[C@@H]3[C@@]3(CO)O[C@@H]23)O[C@@H](C)[C@H](OC(=O)/C=C/c2ccccc2)[C@H]1OC(=O)/C=C/c1ccccc1,inactive,–
CC(=O)O[C@@H]1[C@H](O)[C@@H](O[C@@H]2O[C@@H](C)[C@H](O[C@@H]3OC[C@@H](O)[C@H](O[C@@H]4OC[C@@H](O)[C@H](O)[C@H]4O)[C@H]3O)[C@@H](O[C@@H]3O[C@H](CO)[C@@H](O)[C@H](O)[C@H]3O)[C@H]2O)[C@H](OC(=O)[C@]23CCC(C)(C)C[C@H]2C2=CCC4[C@@]5(C)CC[C@H](O[C@@H]6O[C@H](C(=O)O)[C@@H](O)[C@H](O[C@@H]7OC[C@@H](O)[C@H](O)[C@H]7O)[C@H]6O[C@@H]6O[C@H](CO)[C@H](O)[C@H](O)[C@H]6O)[C@@](C)(C=O)C5CC[C@@]4(C)[C@]2(C)CC3)O[C@@H]1C (stereo not given in full),–,5.14% [at 11.2 µM] (inactive)
Cc1ccc(N2CCN(S(=O)(=O)N3CCCCC3)CC2)c(C)c1,inactive,–
N#C[C@@H]1CCCN1C(=O)CNC12CC3CC(CC(O)(C3)C1)C2,inactive,–
CC(O)/C=C/C1(O)C(C)C(O)C(O[C@@H]2O[C@H](CO)[C@@H](O)[C@H](O)[C@H]2O)CC1(C)C (stereo not given in full),inactive,–
CC(=O)O[C@H]1[C@H](OC(=O)C(C)C)[C@]2(C)OC3(CC[C@]2(C)[C@H]2CCC[C@]4(CO4)[C@]12C)COC(=O)C3 (stereo not given in full),inactive,–
C[C@@H]1O[C@@H](OC2C(O[C@H]3[C@H](O[C@H]4CC[C@@]5(C)C(CC[C@]6(C)C5CC=C5C7CC(C)(C)CC(O)[C@]7(C)CC[C@]56C)C4(C)C)O[C@H](C(=O)O)[C@@H](O)[C@@H]3O)OC(CO)C(O)C2O)[C@H](O)[C@H](O)[C@H]1O (stereo not given in full),inactive,–
C=C1C(=O)O[C@H](CCC)[C@H]1C(=O)O,inactive,–
CC/C=C(\C(=O)N[C@@H]1C(=O)N2C(C(=O)OCOC(=O)C(C)(C)C)=C(COC(N)=O)CS[C@H]12)c1csc(N)n1,inactive,–
CC(O)(CC(=O)O)CC(=O)OCc1ccc(O[C@@H]2O[C@H](CO)[C@@H](O)[C@H](O)[C@H]2O)cc1 (stereo not given in full),inactive,–
CC(C)(C)OC(=O)N1CCC(OCc2nc(-c3ccncc3)no2)CC1,inactive,–
CC(C)=CCC[C@](C)(O[C@@H]1O[C@H](CO[C@@H]2OC[C@@H](O)[C@H](O)[C@H]2O)[C@@H](O)[C@H](O)[C@H]1O)[C@H]1CC[C@]2(C)[C@@H]1[C@H](O)C[C@@H]1[C@@]3(C)CC[C@H](O[C@@H]4O[C@H](CO)[C@@H](O)[C@H](O)[C@H]4O)C(C)(C)[C@@H]3CC[C@]12C,inactive,–

Structure (SMILES),Potency,"activity change, negative = inhibition"
CC(C)=C1C[C@@]2(C)C(=CC1=O)CC[C@@H](OC(=O)/C(C)=C/CO)[C@@H]2C,inactive,–
C=C1CCC2C(OC(=O)C2(O)COC(C)=O)C2C(=C)C(O)CC12 (stereo not given),inactive,–
Cc1cccc(-c2[nH]ncc2-c2ccnc3ccccc23)n1,inactive,–
CC1(C)CC[C@]2(C(=O)O[C@@H]3O[C@H](CO)[C@@H](O)[C@H](O)[C@H]3O)CC[C@]3(C)C(=CCC4[C@@]5(C)CC[C@H](O[C@@H]6O[C@H](C(=O)O)[C@@H](O)[C@H](O)[C@H]6O)C(C)(C)C5CC[C@]43C)C2C1 (stereo not given in full),inactive,–
FC(F)(F)c1cc(-c2ncn(/C=C\c3nnco3)n2)cc(C(F)(F)F)c1,inactive,–
C=C1[C@H](OC(C)=O)[C@H]2[C@@H](OC(C)=O)[C@](C)(OC(C)=O)C[C@]2(OC(C)=O)C(=O)[C@H](C)/C=C/C(C)(C)C(=O)[C@H](OC(=O)C(C)CC)[C@H]1OC(C)=O (stereo not given in full),inactive,–
C=C(C)[C@@H]1CC[C@]2(CO)CC[C@]3(C)[C@H](CC[C@@H]4[C@@]5(C)CC[C@H](O)C(C)(C)[C@@H]5CC[C@]43C)[C@@H]12,inactive,–
CC1=CC(=O)CC(C)(CO[C@@H]2O[C@H](CO)[C@@H](O)[C@H](O)[C@H]2O)C1(O)/C=C/C(C)=C/C(=O)O (stereo not given in full),inactive,–
C=C(C(=O)O)[C@@H]1CC[C@H](C)[C@@H]2CC(=O)C(C)=C2C1,inactive,–
CCOc1nc2cccc(C(=O)O)c2n1Cc1ccc(-c2ccccc2-c2nn[nH]n2)cc1,inactive,–
C=C[C@@]1(C)CCC2=C([C@H]1OC(C)=O)[C@H](OC(C)=O)CC1[C@](C)(C(=O)OC)CC[C@H](OC(C)=O)[C@]21C (stereo not given in full),inactive,–
CC(C)(C)c1ccc(C(=O)Nc2cn3cc(-n4ccnc4)ccc3n2)cc1,inactive,–
COc1ccc(CCc2nc3cc(-c4c(C)noc4C)ccc3n2CC(C)N2CCOCC2)cc1Cl (stereo not given),inactive,–
CC(C)C1(O[C@@H]2O[C@H](CO)[C@@H](O)[C@H](O)[C@H]2O)CC=C(CO)CC1 (stereo not given in full),inactive,–
CC1=C(C(=O)OC2OC(COC3OC(CO)C(O)C(O)C3O)C(O)C(O)C2O)C(C)(C)CCC1 (stereo not given),inactive,–
Cc1cccc(N2CCN(C(=O)c3cc(S(=O)(=O)N(C)C)ccc3N3CCCC3)CC2)c1C,inactive,–
CCCCCOC(=O)Nc1nc(=O)n(C2O[C@H](C)[C@@H](O)[C@H]2O)cc1F (stereo not given in full),inactive,–
COc1ccc(CCC(=O)O)c(O[C@@H]2O[C@H](CO)[C@@H](O)[C@H](O)[C@H]2O)c1,inactive,–
C/C=C(/C)C(=O)O[C@@H]1C[C@@H](OC(=O)CC(C)C)C2(C)C3C(=O)C=C(C)C2C3C1(C)C (stereo not given in full),inactive,–
CCC(C)C1NC(=O)C(Cc2ccccc2)NC(=O)C(CCCCCC(=O)C(O)CO)NC(=O)C2CCCCN2C1=O (stereo not given),inactive,–
